# Hits are enriched below; roughly 1.6% of the tested compounds scored in any of these assays.
# PREPL inh: human PREPL enzyme inhibition; 320,000 compounds, 0.68% hits; inhibition, % at 5.96 µM; Q4J6C6; AID 2751; recombinant PREPL, fluorescence polarization activity-based probe;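 note: 0% = enzyme with DMSO and 100% = wells lacking enzyme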
# MEX-5 binding: C. elegans MEX-5 TCR-2 RNA binding activity; Q9XUB2; AID 1832; MEX-5/FITC-TCR2 RNA binding, fluorescence polarization; hits give low values; activity score (negative = inhibition of binding), % at 10 µM; 300,000 compounds, 0.38% hits;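 active = inhibition past about -25% in most replicates, and total fluorescence under double the plate's negative control median, limit read from the data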;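 note: 0% = DMSO and -100% = 5 µM competing unlabeled TCR2 RNA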
# Fam108B inh: counter-screen for RBBP9 inhibitors: inhibitors of mouse Fam108B | AID 1947 | 300,000 compounds, 0.33% hits | recombinant Fam108B, FP-Rh probe fluorescence polarization | inhibition, % at 9.51 µM;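 active = inhibition above the screen mean inhibition plus 3 SD, computed separately per campaign, cut at about 18% in these data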;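 note: inhibitors lower polarization as less probe binds the enzyme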
# PME-1 inh: blocks human protein phosphatase methylesterase 1; Q9Y570; recombinant PME-1, FP-Rh probe fluorescence polarization; inhibition, % at 5.9 µM; 320,000 compounds, 0.53% hits; AID 2130;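 active = inhibition above the campaign mean of all compounds plus 3 SD, cut at about 26% in these data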;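 note: competitive labeling of PME-1 active site by serine hydrolase directed probe; 0% = PME-1 with DMSO and 100% = wells lacking PME-1 enzyme; inhibitors block probe labeling so polarization falls and inhibition rises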
# Target sequence (Q9Y570 whole entry, looked up): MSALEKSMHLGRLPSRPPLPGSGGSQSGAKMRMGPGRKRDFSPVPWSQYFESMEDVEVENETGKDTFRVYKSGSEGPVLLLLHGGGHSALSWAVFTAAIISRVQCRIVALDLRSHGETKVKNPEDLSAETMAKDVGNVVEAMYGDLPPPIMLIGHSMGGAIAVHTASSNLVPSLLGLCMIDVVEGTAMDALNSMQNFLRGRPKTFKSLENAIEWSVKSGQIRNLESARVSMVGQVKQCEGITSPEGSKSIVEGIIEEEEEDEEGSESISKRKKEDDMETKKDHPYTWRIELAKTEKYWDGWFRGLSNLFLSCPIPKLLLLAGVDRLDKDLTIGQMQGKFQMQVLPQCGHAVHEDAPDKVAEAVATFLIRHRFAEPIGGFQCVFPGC
# LYPLA2 counter: blocks human lysophospholipase 2, a PME1 counter-screen; O95372; recombinant LYPLA2, FP-Rh probe fluorescence polarization; inhibition, % at 5.9 µM; 320,000 compounds, 0.38% hits; AID 2177;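 active = inhibition above the screen-wide mean plus 3 SD, limit set per campaign, cut at about 26% in these data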;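 note: 0% = LYPLA2 with DMSO and 100% = wells lacking LYPLA2 enzyme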
# LYPLA1 counter: LYPLA1 (human) inhibition in PME1 counter-screen | recombinant LYPLA1, FP-Rh probe fluorescence polarization | inhibition, % at 5.9 µM | O75608 | 320,000 compounds, 0.16% hits;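 active = inhibition above the mean of all tested compounds plus 3 SD, set per campaign, cut at about 14% in these data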;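 note: inhibitors block serine hydrolase probe labeling of LYPLA1 so polarization falls; 0% = enzyme with DMSO and 100% = wells lacking LYPLA1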
# Target sequence (O75608 whole entry, looked up): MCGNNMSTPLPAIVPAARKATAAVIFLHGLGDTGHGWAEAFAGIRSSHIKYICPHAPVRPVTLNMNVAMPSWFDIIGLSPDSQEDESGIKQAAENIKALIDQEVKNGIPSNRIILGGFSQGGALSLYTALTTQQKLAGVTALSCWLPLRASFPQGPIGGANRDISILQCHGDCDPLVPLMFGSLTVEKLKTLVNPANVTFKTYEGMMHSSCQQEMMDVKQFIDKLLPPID
# PREPL inh cf: human PREPL inhibition, confirmation; shares compounds with PREPL inh; recombinant PREPL, fluorescence polarization activity probe; inhibition, % at 5.96 µM; 2,000 compounds, 67% hits;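 note: 0% = protein with DMSO and 100% = wells lacking protein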
# Numbers without * were called inactive; x = not tested or not shown. Cut-off read from the data, not from the text of the source, unless noted: active = inhibition above about 43%; inactive = the rest.
SMILES,PREPL inh,MEX-5 binding,Fam108B inh,PME-1 inh,LYPLA2 counter,LYPLA1 counter,PREPL inh cf
CC(C)(C)Nc1ncnc2c1cnn2-c1ccccc1,1,2,-2,-3,-2,2,x
CCCCn1c(CCc2ccccc2)nc2cc3[nH]c(=O)c(C(C)C)nc3cc21,44*,-11,4,-1,-6,-2,38
COC(=O)c1ccc(N2CCN(C(=O)c3ccccc3)CC2)c(NC(C)=O)c1,8,-1,-3,5,-6,-4,x
Cc1ccccc1CN1CCN(CC2CC3C=CC2C3)CC1 (stereo not drawn),0,-5,1,-1,1,-4,x
CCCC(=Nc1ccccc1)C1=C(O)C(C(=O)OC)C(C)(C)CC1=O (stereo not drawn),8,0,0,2,-3,1,x
O=C(C[n+]1cc(-c2ccccc2)n2c1CCCCC2)c1ccc(Br)cc1,54*,-3,-3,-4,4,5,26
COC(=O)CCC(=O)OC1(C)C(=O)C2=CN(C3CCCC3)C(c3ccc(OC)cc3)=CC2=C(Br)C1=O (stereo not drawn),54*,-1,8,0,-5,1,41
COc1ccc(OCC(=O)N/N=C2\CCCCc3ccccc32)cc1,-11,1,-3,1,-3,2,x
C=C1c2cccc(O)c2C(=O)C2C(=O)[C@]3(O)C(=O)C(C(N)=O)C(=O)[C@@H](N(C)C)[C@@H]3[C@@H](O)[C@H]12 (stereo partly drawn),62*,x,x,x,x,x,2
C/C(=N\Nc1nc2ccccc2[nH]1)c1ccc2c(c1)OCO2,47*,2,-2,-25,-7,1,44*
Cc1ccc2c(c1)C(=O)CCN2,5,-1,3,-3,0,0,x
c1ccc(-c2n[nH]c(-c3ccccc3)c2-c2nc3ccccc3[nH]2)cc1,10,4,-4,-2,-2,-9,x
O=C(C1=C[C@H](c2ccc(Br)cc2)C[C@H](OCc2ccc(CO)cc2)O1)N1CCOCC1,43*,-3,6,4,-1,-1,43
CC(C)c1ccc(-c2nc(N3CCCCC3)[nH]c(=O)c2C#N)cc1,8,2,-2,4,-2,0,x
O=C(O)c1ccc(Cl)c(NC(=S)NC(=O)c2cccc(COc3ccccc3)c2)c1,-3,-3,-16,-5,10,-9,x
CN(C)c1ccc(NC(=O)c2ccc(COc3cccc(Cl)c3)o2)cc1,58*,0,6,13,16,-3,47*
CN1CCN(CCCNCc2cn(CCC#N)c3ccccc23)CC1,49*,2,-7,1,1,3,31
CCOC(=O)/C(=C/Nc1ccc(F)c(F)c1)[N+](=O)[O-],9,1,6,-3,-5,2,x
COc1ccccc1CN1C2CCCC1CC(NC(=O)/C=C/c1ccccc1)C2 (stereo not drawn),-26,1,-1,1,-3,-1,x
Cc1ccc(C)c(NC(=O)COC(=O)c2cccc3c2C(=O)c2ccccc2C3=O)c1,60*,2,4,89*,-3,-3,47*
CCOC(=O)/C(C#N)=C\c1cc(C)n(-c2ccccc2)c1C,-5,-5,-7,-2,0,-1,x
CC(C)(C)c1nc(S(=O)(=O)c2ccc(Cl)cc2)c(N2CCOCC2)o1,17,-1,1,1,9,-2,x
Cc1c(Cl)cccc1NC(=O)Cn1nnc(C(=O)NCc2cccs2)c1N,-1,4,-8,-1,-2,-3,x
COC(=O)C1CCN(CCCOc2ccc(CN3CCN(c4ccc([N+](=O)[O-])cc4)CC3)cc2)CC1,52*,-2,2,3,6,5,44*
O=C(C[n+]1cc(Br)cc(Br)c1)c1ccccc1,11,0,-5,-1,-1,0,x
SMILES,PREPL inh,MEX-5 binding,Fam108B inh,PME-1 inh,LYPLA2 counter,LYPLA1 counter,PREPL inh cf
CCCn1c(SCC(=O)Nc2cccc(S(=O)(=O)NC3=NCCCCC3)c2)nc2ccccc2c1=O,11,2,5,7,9,0,x
Cc1cccc(Nc2nnc(SC/C(O)=C(\C#N)c3nc4ccccc4[nH]3)s2)c1,31,0,5,16,-11,-6,x
Cc1cccc(S(=O)(=O)Nc2cccc3c2C(=O)c2ccccc2-3)c1,14,3,-1,-2,-13,-7,x
O=C1/C(=N\S(=O)(=O)c2cccs2)C([n+]2ccc(CCCc3ccccc3)cc2)=C([O-])c2ccccc21,69*,-40*,6,3,3,1,70*
Cn1c(NC(=O)C[n+]2cc(-c3ccc(Cl)c(Cl)c3)n3c2CCC3)cc(=O)n(C)c1=O,60*,-1,1,6,1,-1,51*
COc1ccc(/C=C/C(=O)NCC(=O)N/N=C(/C)c2ccc(Cl)cc2)cc1,0,3,0,-5,4,0,x
Cc1ccc(C(=O)N2CCN(c3ccc(NC(=O)c4cccs4)cc3)CC2)cc1,18,-2,3,8,8,-4,x
O=C(c1cc([N+](=O)[O-])ccc1Cl)N1CCN(c2ccc([N+](=O)[O-])cc2)CC1,65*,-1,3,4,12,2,58*
O=[N+]([O-])c1ccc(N2CCN(CCO)CC2)cc1NCc1ccco1,2,-2,-1,2,-3,-1,x
Cc1ccc2sc(N(CCCN(C)C)C(=O)c3ccc(S(=O)(=O)N(C)C4CCCCC4)cc3)nc2c1C,52*,4,3,7,1,3,47*
O=C(C[n+]1ccc(/C=C/c2ccccc2)cc1)c1ccc2c(c1)OCCO2,63*,-1,-3,-1,8,-7,43
Cc1nc2nc(SCC(=O)NCCCN3CCCCCC3)nn2c(C)c1Cc1ccccc1,43*,2,-2,-2,4,-1,37
CN(C)c1ccc(NC(=O)c2ccc(Cn3cc([N+](=O)[O-])cn3)cc2)cc1,48*,-3,2,-2,17,1,57*
O=C(C1=C[C@@H](c2ccc(Br)cc2)C[C@@H](OCc2ccc(CO)cc2)O1)N1CCOCC1,44*,4,2,-6,-1,-5,51*
CCCCCCCCCCC[N+](C)(C)CC/C=C1/c2ccccc2Sc2ccc(Cl)cc21,45*,12,9,6,9,0,35
Cc1ccc2c(c1)c1c(n2CC(O)CNC2CCCCC2)CCCC1 (stereo not drawn),50*,-5,0,4,-4,2,46*

# Bioassay records as filed in PubChem BioAssay.
